Inconclusive results are not listed. A call without a number means that no potency is given here. Calls of active or inactive are those of the source. Calls follow the shape of the dose curve; as a rule, active = well fitted activation curve with a large enough effect in the signal ratio in the repeat runs (not every such curve was filed as active); inconclusive = weak or mixed curves; inactive = flat fitted curve, though single readings scatter; the % refers to the signal ratio.
assay: p53 small molecule agonists, cell-based qHTS assay (AID 1963582); details: HCT-116 p53RE-bla reporter, beta-lactamase FRET ratio, 16 h; series mostly up to 66 µM
Excerpt: National Center for Advancing Translational Sciences [NCATS]
Division of Preclinical Innovation [DPI]
U.S. Environmental Protection Agency [EPA]
National Institutes of Environmental Health Sciences [NIEHS]
National Toxicology Program [NTP]
U.S. Food and Drug Administration [FDA]
p53, a tumor suppressor protein, is activated following cellular insult, including DNA damage and other cellular stresses. The activation of p53 regulates cell fate by inducing DNA repair, cell cycle arrest, apoptosis, or cellular senescence. The activation of p53, therefore, is a good indicator of DNA damage and other cellular stresses. […] The activation of the reporter gene under culture conditions can be detected by fluorescence intensity. This cell line was used to screen the Tox21 10K compound library in a 1536-well plate format and to identify agonists that activate the p53 signaling pathway.
Tox21 Assay Protocol Summary:
The p53RE-bla cells were dispensed at 4,000 cells/5 ul/well in 1536-well black wall/clear bottom plates using a Multidrop dispenser. After the assay plates were incubated at a 37 C/5% CO2 incubator for 5 hours, 23 nL of compounds dissolved in DMSO, positive controls or DMSO only was transferred to the assay plate by a pin tool. The plates were incubated at 37 C for 16 hours. After 1 uL of LiveBLAzerTM B/G FRET substrate was added using a Flying Reagent Dispenser, the plates were incubated at room temperature for 2 hours, and fluorescence intensity was measured by an Envision plate reader.

Compound	Potency
C[N+](=O)[O-]	inactive
CNc1cnn(-c2cccc(C(F)(F)F)c2)c(=O)c1Cl	inactive
CCOP(=S)(OCC)SCCSCC	inactive
CCCC[n+]1cccc(C)c1	inactive
Nc1ccc(N=Nc2ccc(-c3ccc(N=Nc4c(S(=O)(=O)O)cc5cc(S(=O)(=O)O)c(N=Nc6ccccc6)c(O)c5c4N)cc3)cc2)c(N)c1	inactive
CC(Cl)CCl (stereo not given)	inactive
CCN(Cc1ccc(Cl)nc1)/C(=C/[N+](=O)[O-])NC	inactive
CCC[N+](=O)[O-]	inactive
O=Cc1ccccc1	inactive
CC(=O)CC(c1ccc(Cl)cc1)c1c(O)c2ccccc2oc1=O (stereo not given)	inactive
O=P(OCCCl)(OCCCl)OCCCl	inactive
O=C(NC(=O)c1c(F)cccc1F)Nc1cc(Cl)c(OC(F)(F)C(F)C(F)(F)F)cc1Cl (stereo not given)	inactive
CCC(C)(C)c1ccc(O)cc1	inactive
CC1(C)[C@H](C(=O)O[C@H](C#N)c2cccc(Oc3ccccc3)c2)[C@@H]1/C=C(\Cl)C(F)(F)F	inactive
CNC(=O)Oc1ccccc1OC(C)C	inactive
COC(=O)c1c(C(F)F)nc(C(F)(F)F)c(C2=NCCS2)c1CC(C)C	inactive
c1ccc(-c2ccccc2)cc1	inactive
CCCN(CCOc1c(Cl)cc(Cl)cc1Cl)C(=O)n1ccnc1	inactive
Nc1cc(Cl)cc(Cl)c1	inactive
CN=C=O	inactive

Compound	Potency
CCCCc1c(C)nc(NCC)[nH]c1=O	inactive
Nc1ccncc1	inactive
CC(NC(C)(C)C)C(=O)c1cccc(Cl)c1 (stereo not given)	inactive
Nc1nc(N)nc(Cl)n1	inactive
Cc1ccc2ccccc2c1	inactive
C=C(C)C(=O)OCC(CC)CCCC (stereo not given)	inactive
C[C@]12CCC(=O)C[C@@H]1CC[C@@H]1[C@@H]2CC[C@]2(C)[C@@H](O)CC[C@@H]12	inactive
Oc1ccc(Cl)c(Cl)c1	inactive
CNCC(O)c1ccc(O)cc1 (stereo not given)	inactive
CC(=O)C(Cl)Cl	inactive
O=C(O)c1cc(Cl)ccc1Cl	inactive
Cc1ccccc1O	inactive
c1ccc(P(c2ccccc2)c2ccccc2)cc1	inactive
COCCC#N	inactive
C=CC(=O)OCC(CC)CCCC (stereo not given)	inactive
Cc1cc(Cl)ccc1N=CN(C)C	inactive
NC(=O)CF	inactive
CCNc1nc(Cl)nc(NC(C)C)n1	inactive
CCOC(=O)C(c1c(O)c2ccccc2oc1=O)c1c(O)c2ccccc2oc1=O	inactive
COS(=O)(=O)c1ccc(C)cc1	inactive

— PubChem BioAssay (Tox21)
